Test [1] deals with 6-phosphogluconate dehydrogenase, decarboxylating (Homo sapiens) (UniProt P52209). The test is described as follows: 6PGD enzyme inhibitors, primary screen, biochemical, human, recombinant enzyme, NADPH absorbance (AID 1159550;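 active = at least 20% inhibition of 6-phosphogluconate dehydrogenase activity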). To be noted: recombinant 6PGD, NADPH absorbance 341 nm; at 10 µM; stronger effect = higher value.
Test [2] in a line: differential killing of epithelial or mesenchymal cells, primary screen, imaging, PC-3E GFP, TEM4-18 mCherry, co-culture (AID 1345086;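 active = compounds killing one labelled cell type while sparing the other, by normalised counts and ratio limits, not self-fluorescent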;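 for all read-outs here: cells exposed to compound for 72 h before imaging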;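 for red/green cell ratio (normalised): normalised mesenchymal count divided by normalised epithelial count so high means epithelial killing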). The conditions noted are these: imaging cell counts, at 1 µM; for red/green cell ratio (normalised): actives lie on both sides, counts scaled to control wells, 1 = unselective.
Test [3] is described as follows: sensitizers of A549 cells to miR-34 induction, primary screen, imaging, A549 dox-inducible miR-34, nuclei and caspase counts (AID 1347080). The conditions noted are these: A549 miR-34 inducible, Hoechst nuclei count, 48 h.
Test [4] can be described thus: survival rescue of mitochondrial mutant cells in low glucose, primary screen, MELAS cybrids, Rieske KO mouse fibroblasts, CellTiter-Glo (AID 1508586;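 active = mean z-score across replicates of 1.96 or higher in either the MELAS or the Rieske mutant cell line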;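 note: z relative to plate mean and SD of compound and empty wells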). Background: In ATP-based viability assays light output follows the ATP content of the culture.
For test [5], the target named is Mitogen-activated protein kinase 7 (Homo sapiens) (UniProt Q13164). The test is described as follows: ERK5 transactivation activators in reporter cells, primary screen, cell-based, HTS (AID 1508626;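 active = luciferase signal above three times the same-plate solvent-only control wells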;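 note: luciferase driven by Gal4-ERK5 fusion binding five Gal4 sites before minimal TATA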). To be noted: HeLa Gal4-ERK5 transactivation, 18 h, at 5 µM, stronger effect = higher value.
Test [6] in a line: polyglutamine-triggered caspase-3 activation inhibitors, cell-based (AID 1583). The conditions noted are these: polyglutamine-induced caspase-3 activation, cell assay; stronger effect = higher value;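 tested at 10 µM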.
Test [7] is described as follows: suppressors of polyQ aggregation in yeast, 75Q-TubU reporter (AID 1593). To be noted: Yeast 75Q polyglutamine aggregation reporter.
A short description of test [8]: rescue of polyQ-huntingtin neuronal dysfunction in worms, whole organism, C. elegans mechanosensory neurons, N-terminal huntingtin (AID 1599). The conditions noted are these: touch response, stronger effect = higher value.
Test [9] can be described thus: inhibitors of mitochondrial cytochrome c release, biochemical, purified mitochondria (AID 1603).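 Note: mouse liver mitochondria challenged with calcium chloride; signal normalized to the plate average as 100%.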 The conditions noted are these: stronger effect = lower value.
Test [10] is described as follows: inhibitors of polyQ protein aggregation (AID 1604). The conditions noted are these: polyglutamine-induced protein aggregation inhibition assay; stronger effect = higher value; tested at 2.5 µM.
The nature of test [11]: enhancers of glutamate uptake in motor neurons, MN-1 cell line (AID 1612).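 Note: tested at 1 µM final; 0% = mean of DMSO vehicle wells on each plate; positive means more glutamate uptake than control and negative means less.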 The conditions noted are these: MN-1 motor neuron cells, stronger effect = higher value.
Test [12] in a line: reducers of polyQ inclusions in PC12 cells, cell-based, NGF-treated PC12, GFPQ80 (AID 1614).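 Note: lower means fewer inclusions and 0 means no inclusions at all.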 The conditions noted are these: PC12 NGF-treated GFP-polyQ80 inclusion reduction.
The nature of test [13]: suppressors of polyglutamine aggregation in yeast, 75Q-TubH (AID 1616). The conditions noted are these: S. cerevisiae 75Q-TubH polyglutamine aggregation suppression; stronger effect = higher value.
Test [14] is described as follows: circadian clock period modulators, cell-based, LOPAC library, luminescence reporter (AID 2774; call rule not given here;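 note: values are relative to mean of DMSO wells on each plate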). The conditions noted are these: circadian reporter cells, at 7 µM, actives lie on both sides.
Test [15] is described as follows: liver-stage malaria parasite growth inhibition, primary screen, cell-based, HepG2, luciferase luminescence, HepG2 viability (AID 624349; in the data active = parasite load remaining mostly below about 12%, no sharp cut-off; inactive = mostly above about 10%;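 note: 100% = mean of DMSO negative control wells on the same plate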). To be noted: P. berghei liver stage in HepG2, luciferase luminescence, concentration not given here; parasite load remaining: stronger effect = lower value; viability: measured here: HepG2 viability without parasites.
The test system of test [16] is Hepatitis C virus NS3 helicase. The test is described as follows: HCV NS3 helicase inhibitors, primary screen, biochemical, fluorescence polarization, LOPAC1280 library (AID 687035; in the data active = inhibition above about 37%). The conditions noted are these: Purified HCV NS3 helicase, Cy5-dT15 ssDNA binding fluorescence polarization; stronger effect = higher value; concentration not given here.
Test [17] in a line: phospholipid biosynthesis inhibitors in animal cells, primary screen, cell-based, LOPAC library, screen 4 (AID 1347384; call rule not given here). The conditions noted are these: phospholipid biosynthesis inhibition screen, at 10 µM.
Test [18] in a line: viability rescue of complex I mutant cybrids, primary screen, cell-based, galactose medium, ATP luminescence (AID 1645843;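 active = z-score of at least 1.8 in each of two replicates, scored against plate mean and spread of sample wells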;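 note: positive z means more ATP and so rescue of galactose-driven cybrid death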). The conditions noted are these: complex I mutant cybrid cells, 72 h, stronger effect = higher value.
The target of test [19] is NAD(+) hydrolase SARM1 (Homo sapiens) (UniProt Q6SZW1). In words: SARM1 TIR NADase inhibitors, cell lysate, NAD-Glo luminescence (AID 1508614;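 active = compound whose remaining NAD level is above about 45 nM, limit read from the data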;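 note: higher remaining NAD means stronger inhibition of SARM1 NADase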). The conditions noted are these: SAM-TIR HEK293T lysate NADase, at 1 µM, stronger effect = higher value.
Setting [20] is: measured here: epithelial PC-3E GFP cell survival.
Setting [21] is: measured here: mesenchymal TEM4-18 mCherry cell survival.
Setting [22] is: stronger effect = lower value, cell number ratio, induced over uninduced.
The mark [23] stands for this setting: measured here: relative caspase fold change +Dox/-Dox.
[24] abbreviates: measured here: total cells with miR-34 induction, stronger effect = lower value.
The mark [25] stands for this setting: measured here: total cells without miR-34 induction.
Setting [26] is: MELAS cybrid survival, CellTiter-Glo 48 h, stronger effect = higher value.
[27] abbreviates: Rieske KO mouse fibroblast survival, CellTiter-Glo 72 h.

Where “and” joins values, the source holds several entries; their conditions need not be identical. Equal entries are not always repeated. For some of these results: Potency and affinity values are given separately. Calls of active or inactive are those of the source.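 Rule for the calls, unless noted: active = compounds whose cell count with miR-34 switched on is under 0.7 times the count with it off; inactive = the rest.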

6-phosphogluconate dehydrogenase, decarboxylating (Homo sapiens), sequence (P52209 whole entry, looked up): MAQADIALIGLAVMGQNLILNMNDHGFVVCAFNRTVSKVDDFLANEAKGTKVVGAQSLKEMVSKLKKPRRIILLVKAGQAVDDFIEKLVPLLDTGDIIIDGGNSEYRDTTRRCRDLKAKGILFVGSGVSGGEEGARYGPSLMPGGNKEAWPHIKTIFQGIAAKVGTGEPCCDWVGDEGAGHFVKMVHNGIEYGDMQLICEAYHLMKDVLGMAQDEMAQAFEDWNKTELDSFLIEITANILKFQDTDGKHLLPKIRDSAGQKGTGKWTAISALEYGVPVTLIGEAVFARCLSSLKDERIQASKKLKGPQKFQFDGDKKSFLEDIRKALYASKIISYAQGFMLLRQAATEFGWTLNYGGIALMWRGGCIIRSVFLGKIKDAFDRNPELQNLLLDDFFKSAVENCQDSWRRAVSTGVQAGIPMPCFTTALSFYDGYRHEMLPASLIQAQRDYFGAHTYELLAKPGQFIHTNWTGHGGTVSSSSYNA
Mitogen-activated protein kinase 7 (Homo sapiens), sequence (Q13164 whole entry, looked up, the tested form may be a part): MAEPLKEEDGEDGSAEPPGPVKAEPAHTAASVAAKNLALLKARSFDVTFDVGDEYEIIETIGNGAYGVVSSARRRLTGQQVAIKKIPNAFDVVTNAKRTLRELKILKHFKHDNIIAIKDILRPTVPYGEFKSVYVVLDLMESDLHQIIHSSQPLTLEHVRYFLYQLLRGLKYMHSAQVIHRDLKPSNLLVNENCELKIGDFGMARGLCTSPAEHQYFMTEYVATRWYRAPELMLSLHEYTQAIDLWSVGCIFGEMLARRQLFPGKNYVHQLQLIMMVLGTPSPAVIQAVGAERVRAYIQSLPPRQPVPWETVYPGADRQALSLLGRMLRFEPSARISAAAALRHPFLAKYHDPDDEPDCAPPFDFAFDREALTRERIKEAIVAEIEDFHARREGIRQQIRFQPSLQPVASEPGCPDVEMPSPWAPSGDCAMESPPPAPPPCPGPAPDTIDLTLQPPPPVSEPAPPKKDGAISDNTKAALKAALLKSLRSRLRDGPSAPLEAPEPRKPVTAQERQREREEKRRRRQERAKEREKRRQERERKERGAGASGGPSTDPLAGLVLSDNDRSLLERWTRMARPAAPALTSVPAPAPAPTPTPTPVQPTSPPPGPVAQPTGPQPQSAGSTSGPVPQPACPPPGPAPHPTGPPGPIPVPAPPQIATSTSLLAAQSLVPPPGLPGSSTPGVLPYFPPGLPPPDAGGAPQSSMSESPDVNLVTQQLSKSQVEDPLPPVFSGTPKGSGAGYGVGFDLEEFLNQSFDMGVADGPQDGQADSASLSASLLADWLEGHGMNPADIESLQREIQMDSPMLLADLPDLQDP
NAD(+) hydrolase SARM1 (Homo sapiens), sequence (Q6SZW1 whole entry, looked up): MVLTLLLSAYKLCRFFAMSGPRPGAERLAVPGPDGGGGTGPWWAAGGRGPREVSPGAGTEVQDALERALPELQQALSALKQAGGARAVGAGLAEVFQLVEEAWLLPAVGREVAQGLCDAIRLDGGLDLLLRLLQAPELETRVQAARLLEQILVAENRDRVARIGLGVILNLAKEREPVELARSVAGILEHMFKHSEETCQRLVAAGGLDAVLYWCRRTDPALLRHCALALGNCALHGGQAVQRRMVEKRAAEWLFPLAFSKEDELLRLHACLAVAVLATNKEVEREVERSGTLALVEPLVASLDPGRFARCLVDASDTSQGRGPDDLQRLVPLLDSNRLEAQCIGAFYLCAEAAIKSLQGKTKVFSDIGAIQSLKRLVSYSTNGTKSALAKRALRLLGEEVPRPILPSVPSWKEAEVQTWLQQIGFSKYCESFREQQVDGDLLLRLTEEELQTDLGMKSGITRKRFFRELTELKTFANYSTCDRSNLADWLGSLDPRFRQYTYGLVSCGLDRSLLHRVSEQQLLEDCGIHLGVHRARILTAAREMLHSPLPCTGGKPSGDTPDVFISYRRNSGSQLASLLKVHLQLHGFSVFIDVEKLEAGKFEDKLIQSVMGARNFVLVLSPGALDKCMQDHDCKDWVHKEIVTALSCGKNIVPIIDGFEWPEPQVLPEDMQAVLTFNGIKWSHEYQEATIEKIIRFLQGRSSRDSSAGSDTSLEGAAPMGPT

With `O=c1c2ccccc2oc2ccccc12`, the inhibition (as a rule, the relative decrease from the control value, in per cent) in test [1] is 0.222% (inactive). In addition, the red/green cell ratio (normalised) in test [2] was 1.1 (inactive). Moreover, the normalised cell number in test [2] (setting [20]) came to 0.96; in test [2] (setting [21]) it was 1.06. For the same compound, the fold change in test [3] (setting [22]) is 0.991 (inactive); in [3] (setting [23]), 0.506. The cell count worked out at 7550 in [3] (setting [24]) and 7620 in [3] (setting [25]). The z-score in test [4] (setting [26]) was -0.409 (inactive); in test [4] (setting [27]), -0.0965. Besides, the luciferase signal in test [5] was 64 AU (inactive).

`NCCSSCCN`: the inhibition is 34.8% in test [6], -2% (inactive) in test [16] and 7.72% (inactive) in test [1]. The compound also came in with a score in [7] of 1.31. In addition, in test [8], the rescue above control is -5.12. Also, the cytochrome c release ratio in [9] worked out at 1.22. The same compound gave an inhibition of aggregation in [10] of 47.1%. For the same compound, the glutamate uptake change in [11] is 15.5%. Also, the inclusion score in [12] worked out at 2. This compound also registered an aggregation suppression score in test [13] of 1.2. In addition, the period change in test [14] is -0.055 h (inactive). Also, in test [15], the parasite load remaining was 165% (inactive). The viability – broadly, a read-out of living cells in per cent, often relative to untreated cells – in test [15] was 85.4%. In addition, the red/green cell ratio (normalised) in test [2] is 0.92 (inactive). Also, the normalised cell number in test [2] (setting [20]) was determined as 1.09; in test [2] (setting [21]), 1.01. For the same compound, the fold change in test [3] (setting [22]) was 1.02 (inactive); in test [3] (setting [23]), 2.84. The cell count was 10300 in [3] (setting [24]) and 10100 in test [3] (setting [25]). The compound was classed as inactive in test [17]. Also, the luciferase signal in test [5] was 76 AU (inactive). The z-score in test [18] is -0.04 (inactive).

With `CC(=O)N1CCN(c2ccc(OCC3CO[C@](Cn4ccnc4)(c4ccc(Cl)cc4Cl)O3)cc2)CC1` (stereo partly specified), the inhibition in test [6] is -4.16%; in test [1] it was -8.94% (inactive). The score in test [7] was found to be 0.15. For the same compound, the rescue above control in [8] is 0.92. Moreover, the cytochrome c release ratio in test [9] amounted to 1.8. Besides, the inhibition of aggregation in [10] was found to be 88.5%. Moreover, the glutamate uptake change in test [11] was -8.61%. Also, in test [13], the aggregation suppression score amounted to 0.126. The parasite load remaining in test [15] was 15.3% (inactive) and 4.75% (inactive). Further, in test [15], the viability was 65.5% and 60%. In addition, the red/green cell ratio (normalised) in [2] is 0.9 (inactive). In addition, the normalised cell number in test [2] (setting [20]) turned out to be 0.95; in [2] (setting [21]), 0.85. Further, the fold change in test [3] (setting [22]) was 1 (inactive) and 1.02 (inactive) and 0.954 (inactive); in test [3] (setting [23]), 2.72 and 0.263 and 1.79. The cell count is 7410 and 7100 and 8230 in test [3] (setting [24]); 7380 and 6960 and 8630 in test [3] (setting [25]). Also, the figures for the z-score in [4] (setting [26]), in [4] (setting [27]) and in test [18] were -0.501 (inactive), -0.0671 and -0.8 (inactive), respectively.

`CN[C@H](CC(=O)O)C(=O)O`: the inhibition is 0.95% in test [6], -2% (inactive) in test [16] and 6.3% (inactive) in test [1]. This compound also displayed a score in test [7] of 1.4. This compound also returned a rescue above control in test [8] of -9. Also, the cytochrome c release ratio in test [9] turned out to be 0.78. For the same compound, the inhibition of aggregation in test [10] was 80.3%. Besides, the glutamate uptake change in test [11] is -1.67%. Moreover, in test [12], the inclusion score amounted to 2. This compound came in with an aggregation suppression score in [13] of 1.66. Besides, the period change in [14] is -0.09 h (inactive). The parasite load remaining in test [15] is 161% (inactive). This compound showed a viability in test [15] of 83.1%. In addition, the red/green cell ratio (normalised) in [2] is 1.02 (inactive). For the same compound, the normalised cell number came out at 1.12 in test [2] (setting [20]) and 1.15 in test [2] (setting [21]). For the same compound, the fold change is 1.06 (inactive) in [3] (setting [22]) and 0.738 in [3] (setting [23]). For the same compound, the results for the cell count in [3] (setting [24]) and in test [3] (setting [25]) were 10900 and 10300, respectively. Also, the outcome in test [17] was inactive. Besides, the luciferase signal in [5] is 56 AU (inactive). Further, the z-score in [18] was 0.495 (inactive).

Regarding `NC(=O)CC[C@H](N)C(=O)O`, the period change in test [14] is -0.065 h (inactive). The inhibition was -3% (inactive) in [16] and -0.19% (inactive) in [1]. Also, the red/green cell ratio (normalised) in [2] was 0.89 (inactive) and 1.18 (inactive). Also, the normalised cell number in [2] (setting [20]) was 1.22 and 0.97; in test [2] (setting [21]) it was 1.08 and 1.13. Besides, the fold change was 0.981 (inactive) and 0.937 (inactive) in [3] (setting [22]); 0.852 and 0.867 in [3] (setting [23]). Besides, the cell count in test [3] (setting [24]) is 10400 and 8420; in test [3] (setting [25]), 10600 and 8990. Further, the compound was classed as inactive in [17]. Besides, in test [19], the remaining NAD was 10 nM (inactive). In addition, the luciferase signal in [5] is 40 AU (inactive). For the same compound, the z-score in test [18] is 0.01 (inactive).

Values taken from PubChem BioAssay.
